About 79,000 compounds went through this panel and 15% of them were active in at least one assay; those are over-represented in the sample as a whole. Active and inactive are the calls of the source. Cut-off read from the data, not from the text of the source: active = growth inhibition above about 70%; inactive = the rest.

A short description of the first assay: NCI Yeast Anticancer Drug Screen. Data for the mec2-1 strain (AID 157). Conditions: S. cerevisiae mec2-1 strain, at 50.0 µM, hits give high values. The method in brief: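 Compounds were applied to mec2-1 yeast cells. Their growth was then compared with that of vehicle-treated cultures to give growth inhibition.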
In the case of `Nc1cccnc1`, the growth inhibition is -35.5% (inactive).

Take `CCC1C2Cc3ccc(O)cc3C1(CC)CCN2C` (stereo not drawn): the growth inhibition was -35.2% (inactive).

On to `CC(=O)Nc1cc(Cl)c([N+](=O)[O-])cc1C`, for which the growth inhibition is -4.15% (inactive).

For the compound `O=[As](c1ccccc1)(c1ccccc1)c1ccc(Br)cc1`, the growth inhibition is 1.25% (inactive).

With `CCC(CCl)NC(CC(C)C)CC(C)C` (stereo not drawn), the growth inhibition was 2.95% (inactive).

On to `NC(=O)C[CH2][Sn]([Cl])([Cl])[CH2]CC(N)=O`, for which the growth inhibition was -5.5% (inactive).

`O=C(CCSCCC(=O)N/N=C/c1ccc(N(CCCl)CCCl)cc1)N/N=C\c1ccc(N(CCCl)CCCl)cc1`: the growth inhibition was 3.85% (inactive).

For the compound `OCCN=Cc1c[nH]c2ccccc12`, the growth inhibition was -42.9% (inactive).

Regarding `COc1ccc(CCN)c(OC)c1`, the growth inhibition is 2.8% (inactive).

For the compound `NP(=O)(Oc1cccc2c(OP(N)(=O)N(CCCl)CCCl)cccc12)N(CCCl)CCCl` (stereo not drawn), the growth inhibition was -3.65% (inactive).

For `CCCC[C@@H]1CCN2C[C@@H](O)[C@@H](O)[C@@H]2[C@H]1O`, the growth inhibition was 5.65% (inactive).

On to `Nc1ccc(C(=O)O)c([As](O)O)c1`, for which the growth inhibition is 8.55% (inactive).

Take `c1cc(C2N3CCCN2CC3)ccn1` (stereo not drawn): the growth inhibition was -27.7% (inactive).

Turning to `CCN(CC)C(=S)Cl`, the growth inhibition was -29.4% (inactive).

For `COC(=O)C1c2cc(OC)c(OC)cc2C(=O)N2CCc3cc4c(cc3C12)OCO4` (stereo not drawn), the growth inhibition is -14.8% (inactive).

For `ClCCN(CCCl)c1ccc2c(c1)Cc1cc(Br)ccc1-2`, the growth inhibition was 2% (inactive).

On to `COc1cccc2c1C(=O)c1c(O)c3c(c(O)c1C2=O)C[C@@](O)(C(=O)CO)C[C@@H]3OC1CC(N2CCOCC2C#N)C(O)C(C)O1` (stereo partly drawn), for which the growth inhibition was 91.2% (active).

For `CCC(=O)[O-].CCC(=O)[O-].N.N.N.N.[Co+3].[O-][Cl+3]([O-])([O-])[O-]`, the growth inhibition was -1.6% (inactive).

Regarding `O=C(Cl)c1ccc[nH]1`, the growth inhibition was -13.9% (inactive).

With `COc1ccc(C(=O)/C=C/c2ccccc2)cc1`, the growth inhibition was -7.25% (inactive).

As to `CN1CN(c2ccccc2)C2(CCN(CCCCCCF)CC2)C1=O`, the growth inhibition is -15.9% (inactive).

As for `CC(=O)OC1CCC2(C)C(CCC3C2CCC2(C)C(c4ccc(=O)oc4)C(OC(C)=O)CC32O)C1` (stereo not drawn), the growth inhibition is 0.05% (inactive).

As for `ClCCN(CCCl)c1ncnc2c1ncn2Cc1ccccc1`, the growth inhibition is 17.4% (inactive).

`OC1(c2ccccc2)C2CCN(CC2)C1CN1CCOCC1` (stereo not drawn): the growth inhibition was -30.7% (inactive).

`Fc1ccc(N=C=S)cc1`: the growth inhibition is -20.2% (inactive).

Regarding `CCC[CH2][Sn]([CH2]CCC)([CH2]CCC)[CH2]CCNCCCN(C)C`, the growth inhibition is 99.7% (active).

Consider `CCC(Cl)COP(=O)(OCC(Cl)CC)C(CC)OP(=S)(OCC(Cl)CC)OCC(Cl)CC` (stereo not drawn), for which the growth inhibition was 11.3% (inactive).

In the case of `NP(=O)(OCCC(OCc1ccccc1)OCc1ccccc1)N(CCCl)CCCl` (stereo not drawn), the growth inhibition was 9.1% (inactive).

Consider `C[Si](C)(C)CN(N=O)C(N)=O`, for which the growth inhibition is 3.4% (inactive).

In the case of `Cc1cc(C(C)(C)C)ccc1O`, the growth inhibition was -4.1% (inactive).

On to `Cc1ncc(CNC(=O)N(CCCl)N=O)c(N)n1`, for which the growth inhibition is -6.8% (inactive).

Turning to `COc1ccc(Oc2cc3c(cc2OC)CCN(C)C3)cc1`, the growth inhibition was 7.7% (inactive).

Consider `O=C(C[n+]1ccccc1)C1CCCC2CC3CCCCC3CC21` (stereo not drawn), for which the growth inhibition was 18.3% (inactive).

Turning to `CC(=O)[CH-]C(C)=O.CC(=O)[CH-]C(C)=O.CC(=O)[CH-]C(C)=O.[Cl-].[Hf+4]`, the growth inhibition was -1.25% (inactive).

For the compound `O=C(NCC(O)CO)c1c([N+](=O)[O-])ccc(N(CCCl)CCCl)c1[N+](=O)[O-]` (stereo not drawn), the growth inhibition was -9.85% (inactive).

For `N=C(N)n1cc(/C=N/N=C(N)N)cn1`, the growth inhibition is -4.35% (inactive).

As to `CCCCC(C(=O)NN)P(=O)(OCC)OCC` (stereo not drawn), the growth inhibition was -5.2% (inactive).

As for `OCCSCSCCO`, the growth inhibition was -8.8% (inactive).

On to `CCC[P+](CCC)(CCC)CCCCCCCCCC[P+](CCC)(CCC)CCC`, for which the growth inhibition was -13% (inactive).

A further assay is described as follows: NCI Yeast Anticancer Drug Screen. Data for the sgs1 mgt1 strain (AID 161).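 Note: 0% = growth of cultures given vehicle only.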 Conditions: S. cerevisiae sgs1 mgt1 strain, at 50.0 µM, hits give high values. The method in brief: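 Growth of a repair-deficient yeast mutant was monitored after compound treatment and expressed as inhibition relative to vehicle-treated cultures.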
Consider `Nc1cccnc1`, for which the growth inhibition was 23.8% (inactive).

Consider `CCC1C2Cc3ccc(O)cc3C1(CC)CCN2C` (stereo not drawn), for which the growth inhibition was -42.5% (inactive).

`CC(=O)Nc1cc(Cl)c([N+](=O)[O-])cc1C`: the growth inhibition was -12.4% (inactive).

`O=[As](c1ccccc1)(c1ccccc1)c1ccc(Br)cc1`: the growth inhibition is 12.2% (inactive).

Regarding `CCC(CCl)NC(CC(C)C)CC(C)C` (stereo not drawn), the growth inhibition was -6.75% (inactive).

Consider `NC(=O)C[CH2][Sn]([Cl])([Cl])[CH2]CC(N)=O`, for which the growth inhibition was 3.55% (inactive).

As for `O=C(CCSCCC(=O)N/N=C/c1ccc(N(CCCl)CCCl)cc1)N/N=C\c1ccc(N(CCCl)CCCl)cc1`, the growth inhibition was 9.35% (inactive).

Turning to `OCCN=Cc1c[nH]c2ccccc12`, the growth inhibition was -28.1% (inactive).

As for `COc1ccc(CCN)c(OC)c1`, the growth inhibition is -3.5% (inactive).

`NP(=O)(Oc1cccc2c(OP(N)(=O)N(CCCl)CCCl)cccc12)N(CCCl)CCCl` (stereo not drawn): the growth inhibition was 8.1% (inactive).

In the case of `CCCC[C@@H]1CCN2C[C@@H](O)[C@@H](O)[C@@H]2[C@H]1O`, the growth inhibition was -9.45% (inactive).

With `Nc1ccc(C(=O)O)c([As](O)O)c1`, the growth inhibition is -1% (inactive).

On to `c1cc(C2N3CCCN2CC3)ccn1` (stereo not drawn), for which the growth inhibition was -34% (inactive).

For the compound `CCN(CC)C(=S)Cl`, the growth inhibition is -0.5% (inactive).

As for `COC(=O)C1c2cc(OC)c(OC)cc2C(=O)N2CCc3cc4c(cc3C12)OCO4` (stereo not drawn), the growth inhibition was 0.65% (inactive).

Take `ClCCN(CCCl)c1ccc2c(c1)Cc1cc(Br)ccc1-2`: the growth inhibition is 40.7% (inactive).

In the case of `COc1cccc2c1C(=O)c1c(O)c3c(c(O)c1C2=O)C[C@@](O)(C(=O)CO)C[C@@H]3OC1CC(N2CCOCC2C#N)C(O)C(C)O1` (stereo partly drawn), the growth inhibition was 92.4% (active).

For `CCC(=O)[O-].CCC(=O)[O-].N.N.N.N.[Co+3].[O-][Cl+3]([O-])([O-])[O-]`, the growth inhibition is -9.1% (inactive).

As for `O=C(Cl)c1ccc[nH]1`, the growth inhibition is -13.7% (inactive).

Take `COc1ccc(C(=O)/C=C/c2ccccc2)cc1`: the growth inhibition is 30.1% (inactive).

`CN1CN(c2ccccc2)C2(CCN(CCCCCCF)CC2)C1=O`: the growth inhibition was -19.4% (inactive).

Turning to `CC(=O)OC1CCC2(C)C(CCC3C2CCC2(C)C(c4ccc(=O)oc4)C(OC(C)=O)CC32O)C1` (stereo not drawn), the growth inhibition is 21.3% (inactive).

Turning to `ClCCN(CCCl)c1ncnc2c1ncn2Cc1ccccc1`, the growth inhibition was 15.6% (inactive).

Take `OC1(c2ccccc2)C2CCN(CC2)C1CN1CCOCC1` (stereo not drawn): the growth inhibition was -20.6% (inactive).

`Fc1ccc(N=C=S)cc1`: the growth inhibition was -24.1% (inactive).

In the case of `CCC[CH2][Sn]([CH2]CCC)([CH2]CCC)[CH2]CCNCCCN(C)C`, the growth inhibition was 99.5% (active).

For `CCC(Cl)COP(=O)(OCC(Cl)CC)C(CC)OP(=S)(OCC(Cl)CC)OCC(Cl)CC` (stereo not drawn), the growth inhibition is 65.7% (inactive).

For the compound `NP(=O)(OCCC(OCc1ccccc1)OCc1ccccc1)N(CCCl)CCCl` (stereo not drawn), the growth inhibition was 54.6% (inactive).

For `C[Si](C)(C)CN(N=O)C(N)=O`, the growth inhibition is -3.45% (inactive).

Turning to `Cc1cc(C(C)(C)C)ccc1O`, the growth inhibition is 8.95% (inactive).

For `Cc1ncc(CNC(=O)N(CCCl)N=O)c(N)n1`, the growth inhibition is 6.3% (inactive).

Take `COc1ccc(Oc2cc3c(cc2OC)CCN(C)C3)cc1`: the growth inhibition was 20.1% (inactive).

Turning to `O=C(C[n+]1ccccc1)C1CCCC2CC3CCCCC3CC21` (stereo not drawn), the growth inhibition was 29.9% (inactive).

Regarding `CC(=O)[CH-]C(C)=O.CC(=O)[CH-]C(C)=O.CC(=O)[CH-]C(C)=O.[Cl-].[Hf+4]`, the growth inhibition is -16.6% (inactive).

For `O=C(NCC(O)CO)c1c([N+](=O)[O-])ccc(N(CCCl)CCCl)c1[N+](=O)[O-]` (stereo not drawn), the growth inhibition was -0.45% (inactive).

`N=C(N)n1cc(/C=N/N=C(N)N)cn1`: the growth inhibition was -0.15% (inactive).

Regarding `CCCCC(C(=O)NN)P(=O)(OCC)OCC` (stereo not drawn), the growth inhibition was 15.8% (inactive).

In the case of `OCCSCSCCO`, the growth inhibition is 5.8% (inactive).

Regarding `CCC[P+](CCC)(CCC)CCCCCCCCCC[P+](CCC)(CCC)CCC`, the growth inhibition was 2.05% (inactive).
